From paper PMC4336329 (PLoS ONE, 2015)
Hit rate of the full screen: of about 310,000 compounds, about 14,000 (4.5%) showed an effect of 50% or more. Effects have a minus sign here. Only a selection was taken, and strong results are over-represented in it overall.

target: human ether-à-go-go-related gene (hERG) potassium channel (human, UniProt Q12809); experiment: primary screen, population patch clamp on CHO cells stably expressing hERG; higher = less effect of the substance
Protocol: Briefly, Chinese hamster ovary (CHO) cells stably expressing the hERG channel were dislodged from tissue culture flasks and dispensed into PPC plates. […] During the recording, background leak currents were estimated by a 100 ms step to -80 mV from an initial holding potential of -70 mV and subtracted from the subsequent current measurement. The campaign was conducted in two phases using slight differences in recording protocol. In the first phase, the initial voltage pulse used a 100 ms step to -30 mV from a holding potential of -70 mV, a 2 s conditioning step to +25 mV, and a 2 s test step to -30 mV. During the second phase of the screen, the potential during the conditioning step was raised to +45 mV. In both phases of the campaign, a secondary voltage pulse was applied using the same parameters as the second phase initial pulse. The initial and secondary pulses were applied in the absence of compound, and upon application of 1 μM and 10 μM test concentrations. […]
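Further: peak tail current of the secondary pulse compared with the same well before compound.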

Sequence of human ether-à-go-go-related gene (hERG) potassium channel (Q12809 whole entry, looked up): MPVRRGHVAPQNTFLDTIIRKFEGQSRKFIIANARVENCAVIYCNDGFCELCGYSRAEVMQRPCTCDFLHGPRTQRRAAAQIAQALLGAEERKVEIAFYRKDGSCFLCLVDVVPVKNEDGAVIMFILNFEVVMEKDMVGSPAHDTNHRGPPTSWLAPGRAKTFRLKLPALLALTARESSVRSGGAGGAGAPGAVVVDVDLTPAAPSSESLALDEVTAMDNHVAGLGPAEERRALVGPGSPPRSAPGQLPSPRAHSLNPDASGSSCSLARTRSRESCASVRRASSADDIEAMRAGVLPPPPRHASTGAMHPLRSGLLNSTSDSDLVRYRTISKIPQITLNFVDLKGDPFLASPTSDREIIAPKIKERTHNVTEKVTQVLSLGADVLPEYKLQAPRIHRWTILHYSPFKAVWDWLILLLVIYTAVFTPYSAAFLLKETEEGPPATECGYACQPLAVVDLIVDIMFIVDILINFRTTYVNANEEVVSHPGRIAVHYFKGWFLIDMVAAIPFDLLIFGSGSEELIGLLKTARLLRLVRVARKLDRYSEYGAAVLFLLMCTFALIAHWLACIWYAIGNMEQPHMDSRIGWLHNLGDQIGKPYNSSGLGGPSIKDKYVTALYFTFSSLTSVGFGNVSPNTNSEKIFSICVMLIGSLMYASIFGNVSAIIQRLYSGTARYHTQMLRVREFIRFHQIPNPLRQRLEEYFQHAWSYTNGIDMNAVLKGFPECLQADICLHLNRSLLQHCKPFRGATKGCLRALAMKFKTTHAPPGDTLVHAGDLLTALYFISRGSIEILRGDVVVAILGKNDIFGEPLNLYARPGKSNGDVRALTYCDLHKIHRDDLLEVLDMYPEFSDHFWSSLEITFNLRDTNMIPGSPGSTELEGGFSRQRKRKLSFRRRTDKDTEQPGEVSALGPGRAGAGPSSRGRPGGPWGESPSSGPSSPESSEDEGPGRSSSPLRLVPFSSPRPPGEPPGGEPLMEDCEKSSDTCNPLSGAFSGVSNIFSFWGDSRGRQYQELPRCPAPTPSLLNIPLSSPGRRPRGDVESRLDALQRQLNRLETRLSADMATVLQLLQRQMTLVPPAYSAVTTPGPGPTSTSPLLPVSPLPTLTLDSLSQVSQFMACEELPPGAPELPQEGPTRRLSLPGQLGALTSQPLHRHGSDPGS

| Structure (SMILES) | hERG current change (%, negative = inhibition) at 10uM [%] |
| --- | --- |
| Cc1cc(C)c(CN2CCCC(CNC(=O)c3ccc(F)cc3)C2)c(-n2cccn2)c1 (stereo not shown) | -75.6 |
| Cc1cc([N+](=O)[O-])nn1CC(=O)Nc1sc2c(c1C(N)=O)CCCC2 | 7.62 |
| COC(=O)c1c(NC(=O)c2ccco2)sc2c1CCN(C(C)C)C2.Cl | -62.5 |
| CCc1cccc2c(C(=O)COC(=O)c3nccnc3N)c[nH]c12 | -5.69 |
| O=C(CSc1nnnn1-c1cccnc1)NCc1cccs1 | 9.62 |
| O=c1cc(CN2CCOCC2)c2ccc(O)c(O)c2o1 | 10.1 |
| CCC(C)(C(=O)Nc1c(C)cccc1C)N(C)C(=O)c1ccc2ccccc2n1 (stereo not shown) | 8.52 |
| Fc1ccc(CNc2ccc(N3CCN(Cc4ccccc4)CC3)cc2)cc1 | -30.1 |
| COc1cc(Br)c(-c2sc(Nc3ccccc3)n[n+]2-c2ccc(F)cc2)cc1OC.[Cl-] | -37.1 |
| CC1CCN(CCCCOc2ccccc2-c2ccccc2)CC1.O=C(O)C(=O)O | -72.6 |
| Clc1ccc(OCCCn2ccnc2)c(Br)c1.O=C(O)C(=O)O | -18.6 |
| Cc1ccsc1CN(C)C(=O)CN1C(=O)NC(c2ccccc2)(c2ccccc2)C1=O | -21.5 |
| CC(C)c1ccc(S(=O)(=O)N2CCC(C(=O)N3CCC3)CC2)cc1 | -9.72 |
| COc1ccc(Nc2nnc(SCC3CCCO3)s2)cc1 (stereo not shown) | -5.7 |
| CCOC(=O)C1CCCN(C2CCN(Cc3nc(Cc4ccccc4)no3)CC2)C1 (stereo not shown) | -60.3 |
| CN1CCN(C(=O)/C(=C/c2ccc(F)cc2)c2ccsc2)CC1.Cl | -70.1 |
| COc1cccc(OCC(O)CN2CCN(C(c3ccccc3)c3ccccc3)CC2)c1.Cl (stereo not shown) | -43.6 |
| Cc1ccccc1S(=O)(=O)Cc1ccc(C(=O)NCCN2CCN(Cc3ccccc3)CC2)o1 | -61.9 |
| CCn1c(SC(C)C(=O)NCC2CCCO2)nc2scc(-c3ccccc3)c2c1=O (stereo not shown) | -28.7 |
| O=[N+]([O-])c1ccc(CN2CCN(c3ccc([N+](=O)[O-])cc3)CC2)cc1 | -74.1 |
| CCS(=O)(=O)N1N=C(c2cccc(NS(C)(=O)=O)c2)CC1c1ccc(C)cc1 (stereo not shown) | -73.9 |
| O=C(NCc1ccc2c(c1)OCO2)c1nn(-c2ccccc2)c(=O)c2ccccc12 | -35.1 |
| CCn1c(P(C)(=O)[O-])nc2ccccc21.[Na+] | 8.91 |

| Structure (SMILES) | hERG current change (%, negative = inhibition) at 10uM [%] |
| --- | --- |
| COC(=O)C1=C(c2ccc(OC)c(OC)c2)C[C@@H]2CC[C@H]1N2C(=O)NCCO | 15.5 |
| Cc1cc(N2C(=O)C(O)=C(C(=O)c3cccs3)C2c2cccc(Br)c2)no1 (stereo not shown) | 6.05 |
| O=C(c1ccc2c(c1)N(Cc1ccccc1)CCS2)N1CCCCC1 | -32.9 |
| CCNS(=O)(=O)c1ccc(CCC(=O)NCc2ccccc2)cc1 | -19.6 |
| O=C(Cn1cc[n+](CC(=O)c2ccccc2)c1)c1ccccc1.[Br-] | 0.024 |
| CC(C(=O)NCCc1ccccc1)N1c2cccc3cccc(c23)S1(=O)=O (stereo not shown) | -21.2 |
| CCOc1ccc(NC(=O)CN(C)C(=O)Cc2ccsc2)cc1OCC | -11.2 |
| O=C(NC1CCCCCC1)C1c2ccccc2C(=O)N1Cc1cccnc1 (stereo not shown) | -3.16 |
| COc1cc(/C=C(\C#N)c2ccccn2)ccc1OCC(=O)Nc1cccc(C(F)(F)F)c1.Cl | 0.582 |
| COc1ccc(N2C(=O)C3CCCN3C2c2cc(OC)c(OC)cc2OC)cc1 (stereo not shown) | -4.23 |
| CC(C)C(=O)c1cn(CC(=O)O)c2ccccc12 | 8.27 |
| O=C(CN1CCc2ccccc2C1)Nc1ccc(Br)cc1 | -34.2 |
| O=C(NCc1ccccc1F)c1cccc(S(=O)(=O)N2CCCCCC2)c1 | 7.87 |
| O=S(=O)(NCC(c1cccnc1)N1CCc2ccccc2C1)c1ccccc1 (stereo not shown) | 10.3 |
| CC(C)NC(=O)CN1CCN(Cc2nc(-c3cccs3)no2)CC1 | 19.9 |
| OC(CN1CCN(Cc2ccccc2)CC1)c1ccc(Br)cc1 (stereo not shown) | -67.9 |
| O=C(CN1CCN(c2ccc(F)cc2)CC1)Nc1ccccc1Br | 12.5 |
| CC1(C)CC(=O)C2=C(C1)NC(=O)NC2c1ccccc1 (stereo not shown) | 21.7 |
| O=C(NCCc1nc2ccccc2[nH]1)/C(=C/c1ccco1)NC(=O)c1ccc(Br)cc1 | -69.9 |
| COc1ccc(/C(N)=N/O)cc1O | 5.51 |
| COc1cccc(-c2nn3c(-c4cc(C)[nH]n4)nnc3s2)c1 | -57.5 |
| Cc1cccc(N=C2NN=C(c3ccccc3F)CS2)c1C | 41.8 |
| CCOC(=O)C1CCCN(c2c(N3CCOCC3)c(=O)c2=O)C1 (stereo not shown) | -0.407 |
